In the supplement of paper PMC6555819:

Experiments:
Experiment in all cases: PBM binding z-score (relative to random genomic background probes); higher = stronger binding; sequences stand for … in GC…GCGATTGACAGCGTAGAATGAAGG
[1] = test system: FXR:RXRa (NR concentration 270 nM, RXRa partner concentration 90 nM)
In short: (§1)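 For binding z-scores, the reference was random background probes on custom Agilent 4×180K protein-binding microarrays. These arrays were incubated 1 h with ligand-free nuclear receptor dimers in PBS pH 7.4, 2% milk, 0.02% Triton X-100, 1 mM DTT, 0.2 mg/mL BSA and 0.4 mg/ml salmon testes DNA. Fluorescence was scanned after antibody detection of each partner (one per run) and regression-normalized.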

[2] = test system: LXRa:RXRa (NR concentration 270 nM, RXRa partner concentration 90 nM)
In short: as §1

[3] = test system: LXRa homodimer (NR concentration 270 nM)
In short: as §1

[4] = test system: LXRb:RXRa (NR concentration 270 nM, RXRa partner concentration 90 nM)
In short: as §1

[5] = test system: LXRb homodimer (NR concentration 270 nM)
In short: as §1

[6] = test system: PPARa:RXRa (NR concentration 270 nM, RXRa partner concentration 90 nM)
In short: as §1

[7] = test system: PPARg:RXRa (NR concentration 180 nM, RXRa partner concentration 90 nM)
In short: as §1

[8] = test system: PPARg:RXRa 270nM:90nM, anti-RXR (NR concentration 270 nM, RXRa partner concentration 90 nM)
In short: as §1

[9] = test system: PPARg:RXRa 30nM:10nM, anti-RXR (NR concentration 30 nM, RXRa partner concentration 10 nM)
In short: as §1

[10] = test system: PPARg:RXRa 90nM:30nM, anti-RXR (NR concentration 90 nM, RXRa partner concentration 30 nM)
In short: as §1

[11] = test system: PPARg:RXRa DBDmut IVT, anti-RXR (DBD mutation: RXRa K156A/R161A, NR concentration 270 nM, RXRa partner concentration 90 nM)
In short: as §1

[12] = test system: PPARg:RXRa IVT, anti-PPARg (NR concentration 270 nM, RXRa partner concentration 90 nM)
In short: as §1

[13] = test system: PPARg DBDmut:RXRa IVT, anti-PPARg (DBD mutation: PPARg1 K132A/R137A, NR concentration 270 nM, RXRa partner concentration 90 nM)
In short: as §1

[14] = test system: PPARg DBDmut IVT, anti-PPARg (DBD mutation: PPARg1 K132A/R137A, NR concentration 270 nM)
In short: as §1

[15] = test system: PPARg homodimer (NR concentration 180 nM)
In short: as §1

[16] = test system: PXR:RXRa (NR concentration 270 nM, RXRa partner concentration 90 nM)
In short: as §1

[17] = test system: PXR homodimer (NR concentration 270 nM)
In short: as §1

[18] = test system: RARa:RXR (NR concentration 270 nM, RXRa partner concentration 90 nM)
In short: as §1

[19] = test system: RARa homodimer (NR concentration 270 nM)
In short: as §1

[20] = test system: RARb:RXRa (NR concentration 270 nM, RXRa partner concentration 90 nM)
In short: as §1

| Sequence | PBM binding z-score [1] | PBM binding z-score [2] | PBM binding z-score [3] | PBM binding z-score [4] | PBM binding z-score [5] | PBM binding z-score [6] | PBM binding z-score [7] | PBM binding z-score [8] | PBM binding z-score [9] | PBM binding z-score [10] | PBM binding z-score [11] | PBM binding z-score [12] | PBM binding z-score [13] | PBM binding z-score [14] | PBM binding z-score [15] | PBM binding z-score [16] | PBM binding z-score [17] | PBM binding z-score [18] | PBM binding z-score [19] | PBM binding z-score [20] |
| --- | --- | --- | --- | --- | --- | --- | --- | --- | --- | --- | --- | --- | --- | --- | --- | --- | --- | --- | --- | --- |
| TAGCCTAGGTCAGAACGGGCCAGTATACGCTATA | 1.13 | 0.618 | -0.471 | 0.47 | -0.65 | 1.31 | 0.763 | 0.742 | -0.161 | 0.153 | 0.749 | 1.5 | -0.735 | -1.15 | 0.155 | 0.457 | -0.462 | 0.873 | -0.513 | 2.75 |
| GCGACTGGGGCAAAGCTGGTTACCATAAGGTTGG | -0.489 | -0.411 | -0.621 | -0.147 | -0.966 | 0.78 | 0.929 | 1.26 | -0.311 | 0.816 | 4.32 | 3.14 | -0.175 | -0.912 | -0.562 | -0.523 | -0.799 | -0.0421 | -0.562 | 0.598 |
| ATATGTAGATTAAGGGTCATTCAGGTTGGTTCGC | 3.93 | 4.24 | 3.27 | 3.96 | 1.38 | 4.74 | 6.74 | 6.77 | 6.28 | 7.43 | 1.15 | 3.34 | 1.32 | 1.38 | 3.29 | 4.89 | 2.6 | 4.45 | 2.24 | 2.88 |
| CCATACGGGTCACGAGGTTATAGCACGACGAGCG | 6.99 | 4.32 | 0.528 | 3.79 | -0.0225 | 5.93 | 7.19 | 6.47 | 3.55 | 5.37 | 3.91 | 5.41 | 1.88 | 0.373 | 2.89 | 4.5 | 0.355 | 5.93 | 1.79 | 4.62 |
| ACAGACAGGTGAGTGAAGGTAACTCCGCTGGACG | 0.216 | -0.067 | -0.195 | -0.498 | -0.566 | 0.0372 | 0.503 | -0.251 | 0.0064 | -0.389 | 0.529 | 0.681 | -0.384 | -0.279 | -0.155 | -0.132 | -0.203 | 0.0904 | -0.274 | 0.621 |
| ATATGTAGGTTAGCTGGGGTCATTGAGACTAGGC | 4.97 | 5.62 | 2.48 | 4.62 | 1.35 | 5.24 | 5.52 | 5.03 | 2.46 | 4.26 | 6.54 | 6.07 | 2.23 | 1.29 | 2.75 | 6.11 | 3.42 | 5.49 | 0.751 | 2.9 |
| GCAGACAGGTGAAACGTAGGTAACTCAGGGTGGC | -0.116 | 0.0027 | -0.589 | -0.409 | -0.785 | 0.799 | 0.792 | 0.526 | -0.444 | -0.0243 | 1.69 | 0.679 | -0.482 | -0.518 | -0.211 | -0.374 | -0.933 | 0.315 | -0.166 | 0.76 |
